Measured values: the supplement of paper PMC10127200
Structures can show the parent of a compound that is named as a salt.

Columns and labels:
Test in all cases: Euclidean distance of Cell Painting phenotypic profile (signed KS, 77 features) to DMSO centroid (dimensionless distance); 5 or 10 uM (library dependent); higher = stronger phenotypic change vs DMSO (phenoactivity)
Details in all cases: 48 h
786-O = test system: 786-O
In short: (§1)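 Five cancer lines and a healthy fibroblast line received library compounds at 10 or 5 uM (library-dependent, 0.1% DMSO final) for 48 h. Stained cells were imaged confocally at 20X (9 fields/well). Harmony extracted 77 features, each scored as a signed Kolmogorov-Smirnov statistic against same-plate vehicle wells. Profiles were plate-position corrected, correlation-weighted and replicate-averaged at the top dose. Phenoactivity is the Euclidean distance from each profile to the median vehicle profile.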

A549 = test system: A549
In short: as §1

DU145 = test system: DU145
In short: as §1

FB = test system: FB
In short: as §1

HEPG2 = test system: HEPG2
In short: as §1

OVCAR4 = test system: OVCAR4
In short: as §1

Structure (SMILES)	Euclidean distance (786-O)	Euclidean distance (A549)	Euclidean distance (DU145)	Euclidean distance (FB)	Euclidean distance (HEPG2)	Euclidean distance (OVCAR4)
CC(C)C(=O)OCC(=O)[C@@]12O[C@H](C3CCCCC3)O[C@@H]1C[C@H]1[C@@H]3CCC4=CC(=O)C=C[C@]4(C)[C@H]3[C@@H](O)C[C@@]12C [Ciclesonide]	1.71	2.49	2.88	2.36	2.25	2.09
CCc1nc(-c2cccc(C)c2)c(-c2ccnc(NC(=O)c3ccccc3)c2)s1	1.58	0.983	1.46	1.37	1.19	1.34
CO/N=C(\C(=O)N[C@@H]1C(=O)N2C(C(=O)O)=C(CSc3nc(=O)c(O)nn3C)CS[C@H]12)c1csc(N)n1 [Ceftriaxone Sodium Trihydrate]	1.01	0.779	1.23	0.836	0.792	0.926
Cc1cccc(Nc2nc(-c3ccncc3)cs2)c1	3.35	3.77	4.06	3.02	1.11	1.73
CCN1/C(=C/C(C)=O)Sc2ccc(OC)cc21	0.422	0.711	1.03	0.64	1.98	0.872
C[C@H]1[C@H](NC(=O)/C(=N\OC(C)(C)C(=O)O)c2csc(N)n2)C(=O)N1S(=O)(=O)O [Aztreonam]	1.13	0.951	1.05	1.15	0.888	1.53
CCCCOC(=O)c1ccccc1Nc1cccc(C(F)(F)F)c1 [Ufenamate]	1.52	0.505	1.4	1.25	0.931	1.83
C[S+](CC[C@H](N)C(=O)[O-])C[C@H]1O[C@@H](n2cnc3c(N)ncnc32)[C@H](O)[C@@H]1O (some centres undefined) [Ademetionine]	0.708	1.02	0.772	0.885	0.304	0.658
CN(C)CC/C=C1/c2ccccc2COc2ccc(CC(=O)O)cc21 [Olopatadine HCl]	0.847	0.745	0.865	1.38	0.686	0.734
COc1ccc(-c2cc3c(C)nc(N)nc3n([C@H]3CC[C@H](OCCO)CC3)c2=O)cn1	4.94	3.33	2.31	4.31	2.12	3.03
C#C[C@]1(OC(C)=O)CC[C@H]2[C@@H]3CCC4=C[C@@H](OC(C)=O)CC[C@@H]4[C@H]3CC[C@@]21C [Ethynodiol diacetate]	1.27	1.31	0.938	1.29	0.735	1.1
O=c1ccn([C@@H]2O[C@H](COP(=O)(O)OP(=O)(O)OP(=O)(O)O)[C@@H](O)[C@H]2O)c(=O)[nH]1 [UTP. Trisodium Salt]	1.15	0.718	0.761	0.666	1.23	0.979
C=C1CCN([C@H](C)[C@](O)(Cn2cncn2)c2ccc(F)cc2F)CC1 [Efinaconazole]	0.843	0.567	0.723	0.84	0.73	0.881
CC1CCc2c(N3CCC(O)CC3)c(F)cc3c(=O)c(C(=O)O)cn1c23 (centres undefined) [Nadifloxacin]	1.05	0.818	0.896	1.14	0.855	0.748
c1cnc(N2CCN(Cc3ccc4c(c3)OCO4)CC2)nc1 [Piribedil]	1.19	0.769	1.21	1.05	0.645	0.899
C[C@@H](NC(=O)c1ncnc(N)c1Cl)c1ncc(C(=O)Nc2cc(C(F)(F)F)c(Cl)cn2)s1	1.57	2.12	1.59	1.41	0.931	1.52
Cc1ccc(S(=O)(=O)c2ccc([N+](=O)[O-])o2)cc1	6.48	1.74	3.22	5.11	1.81	6.14
O=C(NOC[C@H](O)CO)c1ccc(F)c(F)c1Nc1ccc(I)cc1F	3.1	2.57	3.66	3.5	2.03	2.63
O=C1CCCC(=O)C1C(=O)c1ccc(C(F)(F)F)cc1[N+](=O)[O-] [Nitisinone]	1.12	0.58	1.2	1	0.455	1.09
CCC1(c2c[nH]cn2)Cc2ccccc2C1 [Atipamezole]	0.467	0.642	0.626	0.848	0.484	0.675
O=C(Nc1cnn2ccc(N3CCC[C@@H]3c3cc(F)ccc3F)nc12)N1CC[C@H](O)C1 [Larotrectinib (LOXO-101) sulfate]	0.597	0.899	1.05	0.634	0.551	1.27
OC[C@@H](O)[C@@H](O)[C@H](O)[C@H](O)CO [D-Mannitol]	1.14	0.536	0.826	0.744	0.415	0.791
CC1(C)CCC[C@]2(C)[C@H]3CC(=O)O[C@]3(C)CC[C@@H]12 [Sclareolide]	1.98	1.52	1.35	0.844	1.58	1.36
CN(C)CCC=C1c2ccccc2COc2ccccc21 [Doxepin HCl]	1.22	1.14	1.36	1.45	0.967	2.09
